Screening data deposited in PubChem BioAssay by National Center for Advancing Translational Sciences (NCATS).
Pf growth 96h: inhibits malaria parasite growth, 96 h; P. falciparum luciferase reporter growth, 96 h; Potency, µM (series often up to 28.7 µM), for inactives: at the highest dose activity change, negative = inhibition, hits mostly inhibitors; hit rate 6.9% among 320,000; further: potency means the concentration at half of the fitted maximal effect; on the % scale 0 is the no-effect control and ±100 the full control effect
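Readout is luminescence from an integrated firefly luciferase in P. falciparum. Red cells, 2% hematocrit and 0.05% parasitemia final, were cultured with compound through two parasite generations (96 hours) at 37 C, 5% CO2.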
Shiga inhibitor: blocks Shiga toxin action in Vero cells. hit rate 9.2% among 290,000. Vero cells, Shiga toxin protein synthesis inhibition reporter. AID 2315. inhibition, % at 38.7 µM; in the data active means inhibition mostly above about 28%, no sharp cut-off; inactive means mostly below about 43%; further: 0% is about no effect
LmPK inh: inhibitors of Leishmania mexicana pyruvate kinase | AID 1721 | hit rate 0.37% among 290,000 | Potency, µM (series often up to 57.5 µM), for inactives: top-dose activity change, negative = inhibition, hits mostly inhibitors | purified LmPK, Kinase-Glo ATP luminescence, 1 h | Q27686; further: potency means the concentration at half of the fitted maximal effect; on the % scale 0 is the no-effect control and ±100 the full control effect
Target sequence (Q27686 whole entry, looked up): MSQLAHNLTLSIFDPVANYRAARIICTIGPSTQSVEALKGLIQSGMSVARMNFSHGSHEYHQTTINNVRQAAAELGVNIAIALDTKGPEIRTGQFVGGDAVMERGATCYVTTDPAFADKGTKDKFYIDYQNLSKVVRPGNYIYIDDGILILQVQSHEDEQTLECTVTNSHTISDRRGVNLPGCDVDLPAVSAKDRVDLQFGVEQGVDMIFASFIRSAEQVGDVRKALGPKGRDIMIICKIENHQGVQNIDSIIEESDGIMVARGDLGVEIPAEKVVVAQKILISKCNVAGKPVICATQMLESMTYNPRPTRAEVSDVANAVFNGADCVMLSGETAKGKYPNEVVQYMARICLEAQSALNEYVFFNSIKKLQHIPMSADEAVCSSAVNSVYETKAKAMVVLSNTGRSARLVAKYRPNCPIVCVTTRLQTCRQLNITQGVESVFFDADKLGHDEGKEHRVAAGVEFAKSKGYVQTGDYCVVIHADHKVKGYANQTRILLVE
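In 50 mM imidazole pH 7.2 with 7 mM MgCl2, LmPK (0.1 nM) turned over PEP (0.5 mM) and ADP (0.1 mM) for 1 h at room temperature. Luciferase read-out of ATP.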
Pf growth 48h: inhibits P. falciparum growth in the first generation, 48 h. Potency, µM (doses to about 28.7 µM), for inactives: at the top dose activity change, negative = inhibition, hits mostly inhibitors. hit rate 5.9% among 310,000. AID 504832. P. falciparum luciferase growth in erythrocytes, 48 h; further: potency means the concentration at half of the fitted maximal effect; on the % scale 0 is the no-effect control and ±100 the full control effect
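Luciferase-expressing parasites in RBCs, 2% Hct / 0.1% parasitemia final; RPMI 1640 + 0.5% Albumax; 37 C, 5% CO2, one generation; luminescence read-out, lower signal = inhibition.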
Cycloheximide cs: affects cycloheximide protein synthesis inhibition readout, counter-screen | cell reporter, cycloheximide protein synthesis inhibition counterscreen | hit rate 12% among 300,000 | max response, %; in the data active means max response mostly above about 13%, no sharp cut-off; inactive means mostly below about 14%; further: read at 38.3 µM for the half of the compounds with a filed dose; 0% is about no effect
Active calls of the source: *; i = inactive; ? = inconclusive; . = no result given; ! = a repeat was not active; [ ] = dose if it differs, or a comment. A selection: hits, their analogues and other compounds. The true share with any hit is near 22%. Unless noted, the call rests on the fitted dose curve; in most records, active means well fitted inhibition curve with a large enough effect; inconclusive means small, poorly fitted or top-dose-only effect, or another doubt; inactive means no such curve, though single readings can be large or run the other way.

SMILES	Pf growth 96h	Shiga inhibitor	LmPK inh	Pf growth 48h	Cycloheximide cs
O=C(CCCCCN1C(=O)[C@@H]2Cc3ccccc3CN2C1=O)Nc1ccccc1F	?	11	2%	-20%	10
COC(=O)c1cnn(-c2nc(-c3ccccc3)cs2)c1N	76%	40*	-5%	85%	42*
COc1cc(CNCc2cccs2)ccc1OCc1ccccc1	?	7	1%	36%	26*
Cc1ccnc2nc(C(=O)OC(C)C(=O)NCc3ccccc3)nn12 (configuration not stated)	9%	.	.	-17%	.
NNC(=O)c1cccc(COc2ccc3c(c2)CCC3)c1	259%	196*	-1%	257%	206*
CCN(CC)S(=O)(=O)c1cccc(C(=O)N/N=C/c2ccccn2)c1	-4%	8	4%	?	33*
O=C(Nc1cccnc1)c1ccc(CSc2ccccc2)cc1	67%	73*	-12%	67%	41*
Oc1c(Br)cc(/C=N/Nc2ccc(Cl)nn2)cc1Br	1µM*	15	-3%	0.52µM*	12
CCOC(=O)CNC(=O)c1ccc2c(c1)OCCO2	?	59*	-5%	74%	46*
Cc1cc(C)cc(NC(=O)Nc2cnccn2)c1	?	31	-11%	-1%	-6
COc1cccc(CN2CC(C(=O)NCCCn3cccn3)CCC2=O)c1 (configuration not stated)	28%	20	-4%	-3%	-4
O=C(Cn1c(=O)n(Cc2ccccc2)c(=O)c2ccccc21)NCc1ccco1	-1%	-15	3%	.	-2
CCC(=O)N1N=C(c2c(O)n(C)c(=O)n(C)c2=O)CC1c1ccccc1 (configuration not stated)	?	-13	-8%	?	1
O=C(Oc1c(Br)cc(Br)c2cccnc12)N1CCCCC1	?	24	-6%	-14%	32*
Cc1ccc(OCC(=O)NNC(=O)c2cc3ccccc3o2)cc1C	12µM*	17	2%	29%	-4
Cc1ccc(S(=O)(=O)NC(C)(C)CN2CCC(Cc3ccccc3)CC2)cc1	-16%	7	-2%	?	6
CCOc1ccc(CN2CCN(S(=O)(=O)c3ccc(NC(C)=O)cc3)CC2)cc1	0%	-15	1%	?	1
CCOc1ccc(C(=O)/C=C/c2ccc(OC)c(OC)c2)cc1	?	26	-11%	?	1
O=S(=O)(c1ccccc1)N1N=C(c2ccccc2)CC1c1ccccc1F (configuration not stated)	33%	-1	2%	?	0
O=C(CSc1ncccc1-c1nc2ccccc2[nH]1)N1CCc2ccccc21	110%	26	2%	0%	85*
COc1cc(Cl)c(NS(=O)(=O)c2ccc(-c3ccc(=O)[nH]n3)o2)c(OC)c1	56%	-11	-5%	18%	-8
COc1ccc(C2CC(c3ccccc3)=NN2C(=O)CCC(=O)O)cc1 (configuration not stated)	-17%	-2	2%	-10%	-2
CCOc1cccc(C(=O)Nc2ccccc2N2CCN(C(=O)C(C)C)CC2)c1	13µM*	30	0%	9.3µM*	5
CC1=CC(=C(C#N)C#N)c2ccccc2N1C	13%	-7	-5%	12µM*	-5
Cc1ccc(NS(=O)(=O)c2ccc(C(=O)NCc3cccnc3)cc2)cc1	?	76*	-8%	75%	55*
SMILES	Pf growth 96h	Shiga inhibitor	LmPK inh	Pf growth 48h	Cycloheximide cs
N#Cc1c(N)nc2c(c1-c1ccc3c(c1)OCO3)CCc1ccccc1-2	-12%	15	0%	4.1µM*	0
CC[C@@H]1[C@H]2CCCC(=O)N3CC[C@@H](C[C@@H]1OC(=O)Nc1ccccc1)[C@@H]23	2.3µM*	-15	-4%	?	1
COc1cccc(N(C(=O)CCl)C(C(=O)NCCc2ccccc2)c2cccs2)c1 (configuration not stated)	9.3µM*	-15	-1%	12µM*	-2
O=c1oc2ccccc2n1CSC1=NCCS1	6%	55	0%	?	19*
CNC(=O)c1cnn(-c2nc(-c3ccc(OC)cc3)cs2)c1C(F)(F)F	9%	-6	-1%	-20%[0.00184 µM]	7
O=C(O)c1cccc(Cn2c(Cl)c(/C=N/Nc3ccccc3)sc2=O)c1	?	49	5%	?	8
O=C1CCCCC2CCCCN12 (configuration not stated)	.	i	.	.	9
CN(C)c1ccc2c(-c3ccccc3)c3ccc(=[N+](C)C)cc-3oc2c1	.	-2	.	.	12
CC[C@@H]1CC=C[C@H]2[C@H]1C(=O)N(Cc1ccccc1)[C@H]2c1ccoc1	?	58*	6%	12µM*	12*
O=CN1CCN(C(C(=O)NC2CCCC2)c2ccc(Cl)cc2)CC1 (configuration not stated)	?	21	-4%	?	-2
COC(=O)CCc1c(C)[nH]c(C(=O)OCc2ccccc2)c1C	13%	-2	5%	32%	10
Cc1c(C(=O)N(C)C(C)c2ccncn2)oc2c(F)cccc12 (configuration not stated)	-1%	29	-3%	-14%	23
O=C(CCCn1c(=O)c2ccccc2n(Cc2ccccc2)c1=O)NCc1ccco1	72%	-4	7%	.	13
CCN(CC)S(=O)(=O)c1cccc(C(=O)N/N=C/c2cccc(O)c2O)c1	?	77*	-2%	?	53*
O=C(Cc1ccccc1)Nc1ccc(C(=O)NCc2ccccc2)cc1	?	10	1%	-16%	5
CCN(C(=O)CCS(=O)(=O)c1ccc2c(c1)oc(=O)n2C)c1ccc(OC)cc1	10µM*	-2	9%	-29%	-2
CC(OC(=O)C1CCN(c2ccc(C(F)(F)F)cn2)CC1)C(=O)Nc1cccc([N+](=O)[O-])c1 (configuration not stated)	?	.	.	12µM*	.
CC(C)(CCC(=S)N1CCOCC1)C1CCCCC1	8%	24	-8%	74%	25*
c1ccc2c(SCc3cn4ccccc4n3)nncc2c1	-8%	76	-8%	35%	38*
c1ccc(-c2ccccc2OCCCCN2CCCCCC2)cc1	-3%	-14	-1%	?	-1
CC(C)Cc1ccc(C(=O)NCCOc2ccccc2)o1	36%	80*	-3%	202%	29*
CCCCN1C(=O)N(c2ccccc2Cl)C(C)(O)CC1(C)C (configuration not stated)	5%	-8	-2%	16%[0.00184 µM]	-2
CCOc1ccc(CCNC(=O)CCc2nnc3ccc(N4CCCCC4)nn23)cc1OCC	5.2µM*	6	0%	?	-3
S=C(NCc1ccco1)Nc1ccc(Oc2ccc(Cl)cc2)cc1	?	-2	-2%	?	1
C/C(=N\NC(=O)CN1CCN(Cc2ccccc2)CC1)c1cccs1	43%	-3	0%	54%	1
CCOP(=O)(OCC)c1nc(-c2cccc3ccccc23)oc1N1CCOCC1	?	-2	5%	?	-3
CCOC(=O)c1c(C)nc(C)c(C(=O)OCC)c1-c1ccccc1	0%	-10	-1%	31%	2
CN(c1ccc(OCC(=O)N2CCN(C/C=C/c3ccccc3)CC2)cc1)S(=O)(=O)c1cccs1	?	12	-12%	9.3µM*	-3
